From PubChem
HepG2 viability: counter-screen for TGF-b inhibitors: cytotoxicity in HepG2 cells; 410,000 compounds, 0.76% hits; Potency, µM (doses to about 46.1 µM), for inactives: at the highest dose activity change, negative = cytotoxicity, usual class: cytotoxic; HepG2 CAGA-GFP viability, ATP luminescence, 18 h; further: potency means the concentration at half of the fitted maximal effect
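CellTiter-Glo luminescence gave cytotoxicity after 18 hours at 37 degrees C. The cells were HepG2 CAGA-GFP in 1% FBS DMEM, stimulated with 500 pg/mL TGF-beta after compound addition. %Activity was normalised to no-cell wells (complete cell-killing) and DMSO (no toxicity), and curves were fitted and classified.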
TDP1 inh: TDP1 (human) enzyme inhibition. Q9NUW8. recombinant TDP1, AlphaScreen DNA substrate cleavage. Potency, µM (top dose mostly 130 µM), without a hit: at the top dose activity change, negative = inhibition, most hits filed as inhibitors. 350,000 compounds, 0.28% hits; further: potency means the concentration at half of the fitted maximal effect; on the % scale 0 is the no-effect control and ±100 the full control effect; nearly all actives have a fitted effect of over 40% in size
Target sequence (Q9NUW8 whole entry, looked up): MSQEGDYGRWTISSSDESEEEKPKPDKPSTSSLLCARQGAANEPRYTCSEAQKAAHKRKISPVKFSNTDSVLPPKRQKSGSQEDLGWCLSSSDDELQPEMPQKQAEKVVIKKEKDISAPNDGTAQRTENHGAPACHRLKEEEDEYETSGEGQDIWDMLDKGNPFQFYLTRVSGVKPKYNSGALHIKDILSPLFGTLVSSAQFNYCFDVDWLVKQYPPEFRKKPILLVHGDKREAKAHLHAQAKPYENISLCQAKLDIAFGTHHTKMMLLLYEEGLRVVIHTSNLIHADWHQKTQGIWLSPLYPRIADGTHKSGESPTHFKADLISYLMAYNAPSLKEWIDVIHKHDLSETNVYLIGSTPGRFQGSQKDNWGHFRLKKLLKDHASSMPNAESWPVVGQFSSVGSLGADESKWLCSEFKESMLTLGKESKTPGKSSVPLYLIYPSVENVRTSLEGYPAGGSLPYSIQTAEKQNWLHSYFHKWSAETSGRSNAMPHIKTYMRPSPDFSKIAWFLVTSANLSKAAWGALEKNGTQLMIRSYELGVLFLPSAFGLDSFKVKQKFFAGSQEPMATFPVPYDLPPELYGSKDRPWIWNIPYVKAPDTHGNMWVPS
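Recombinant E. coli-expressed Tdp1 (1 nM) preincubated with compound 15 min at RT, then 5'-biotin/3'-phosphotyrosine-FITC DNA substrate (15 nM) added for 5 min. AlphaScreen beads (10 ug/ml) added, 10 min RT; tyrosine-FITC cleavage read as signal loss.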
DT40 TDP1 no CPT: qHTS for Inhibitors of human tyrosyl-DNA phosphodiesterase 1 (TDP1): qHTS in cells in absence of CPT; DT40 Tdp1-/- hTDP1 cells, no CPT, ATP luminescence, 48 h; Potency, µM (titrated, usually from 46.2 µM), for the others: at the top dose activity change, negative = growth inhibition, hits mostly inhibitors; 420,000 compounds, 15% hits; further: potency means the concentration at half of the fitted maximal effect; on the % scale 0 is the no-effect control and ±100 the full control effect; nearly all actives have a fitted effect of over 55% in size
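Chicken DT40 Tdp1-/- cells complemented with human TDP1, screened without camptothecin (DMSO vehicle only), 400 cells/well. Compounds pin-transferred, cells incubated at 37 °C for at least 48 hr. Growth read as ATP-dependent luminescence (CellTiter-Glo, 30 min at RT).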
IL-1B inflam inh: blocks inflammasome-driven IL-1 beta release | THP-1 LPS/ATP IL-1B secretion, AlphaLISA, 16 h; hits give low values | activity change, % at 57.5 µM | 360,000 compounds, 4.7% hits; in the data active means activity change below about -50%; inconclusive means mostly about -30% to -49%; further: on the % scale 0 is the no-effect control and ±100 the full control effect
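THP-1 cells pretreated 1 hr with compounds (up to 57.5 uM final), then stimulated with LPS (250 ng/mL final) plus ATP (1.25 mM final); secreted IL-1B measured by AlphaLISA after 16 hr, decreased signal indicating inhibition.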
TDP1 cell CPT: DT40-hTDP1 cell growth loss with CPT; chicken DT40 Tdp1-/-;hTDP1 cells + 20 nM CPT, ATP luminescence, 48 h; Potency, µM (titrated, usually from 46.2 µM), without a hit: at the highest dose activity change, negative = growth inhibition, most hits filed as inhibitors; 420,000 compounds, 12% hits; AID 686979; further: potency means the concentration at half of the fitted maximal effect; on the % scale 0 is the no-effect control and ±100 the full control effect; nearly all actives have a fitted effect of over 55% in size
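Chicken DT40 Tdp1-/- cells stably complemented with human TDP1 were seeded at 400 cells/well in medium containing 20 nM camptothecin, exposed to pin-transferred compounds, and grown at 37 °C for at least 48 hr. Viability was read as ATP luminescence.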
TGFb inhibitor: TGF-b pathway inhibition; HepG2 CAGA-GFP TGF-b/SMAD3 reporter, GFP fluorescence, 18 h; TGF-beta stimulated, 500 pg/mL final; Potency, µM (doses to about 46.1 µM), for inactives: top-dose activity, negative = inhibition, hits mostly inhibitors; 410,000 compounds, 1.2% hits; AID 588855; further: potency means the concentration at half of the fitted maximal effect; on the % scale 0 is the no-effect control and ±100 the full control effect; nearly all actives have a fitted effect of over 65% in size
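Inhibition was scored as loss of TGF-beta-induced (500 pg/mL final, 18 hours, 37 degrees C) GFP in HEPG2 cells carrying a CAGA-GFP reporter, in DMEM with 1% FBS. Well GFP was summed per cell; Activity was normalised to unstimulated and stimulated DMSO wells, then concentration-response fitting.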
An asterisk follows results filed as active; ? = inconclusive; . = no result given; ! = repeats disagree; [ ] = another dose, or the depositor's remark. An excerpt weighted towards active compounds, which were near 18% of everything screened. Unless noted, the call rests on the fitted dose curve; in most records, active means well fitted curve in the direction sought with a large enough effect; inconclusive means small, poorly fitted or top-dose-only effect, or another doubt; inactive means no such curve, though single readings can be large; an effect the other way counts as inactive or inconclusive.

SMILES	HepG2 viability	TDP1 inh	DT40 TDP1 no CPT	IL-1B inflam inh	TDP1 cell CPT	TGFb inhibitor
CC(Sc1nn(-c2ccc(F)cc2)c(=S)s1)C(=O)c1c(N)n(C)c(=O)n(C)c1=O (stereo not drawn)	-0.7%	-8.2%[0.505 µM]	13µM*	-6.1	?	?
Cc1c(-c2nc(-c3cccnc3)no2)cccc1[N+](=O)[O-]	-1.2%	5.4%	18.4µM*	19.4	18.4µM*	0.0%
CCCn1cc(NC(=O)c2cc(-c3ccccc3)on2)cn1	-4.0%	0.5%	23.1µM*	0.0	?	-12.3%
C/C=C(\C)C(=O)NCCN1C2=NC[C@H](C(C)C)N2C[C@@H]1Cc1ccc(OC)cc1	1.0%	9.0%	-23.6%	-4.2	?	2.2%
C=CCC[C@@H](Cc1ccc(F)cc1)C(=O)OC[C@@H]1CCCN1C(=O)[C@@H](CC=C)CC(=O)N[C@@H](CO)Cc1ccccc1	-42.0%	1.3%	16.4µM*	?	14.6µM*	?
CCCN1CCC(=O)N([C@H](COc2ccccc2)CC(C)C)CC1	3.6%	.	?	-9.5	?	?
COc1ccc2c(c1)c(/C=C/c1cc[n+](C)cc1)cn2C	-11.0%	.	4.61µM*	-2.8	4.61µM*	117.2%
O=C1CCC(=O)N1c1ccccc1-c1ccccc1	3.4%	-1.0%	5.1%	5.9	-4.1%	-3.2%
O=C(CN(Cc1ccccc1)C(=O)c1cccc([N+](=O)[O-])c1)Nc1c(Cl)cc(Cl)cc1Cl	-51.4%	0.6%	11.6µM*	-0.7	8.2µM*	10.5%
Cc1cc(C)c(NC(=O)Cn2nc(-c3ccncc3)ccc2=O)c(C)c1	22.6%	2.2%	?	.	-23.4%	-1.8%
Cc1ccc(C(=O)Nc2cc([N+](=O)[O-])ccc2C)cc1	21.2%	4.9%	8.1%	42.5	3.5%	0.8%
COc1ccc(Cc2nc3ccc(C(=O)N4CCCCC4CO)cc3o2)cc1OC (stereo not drawn)	-27.8%	.	20.6µM*	9.5	?	-15.7%
CC(=O)c1ccc(OCC(=O)c2cc(C)n(-c3ccc4c(c3)OCO4)c2C)cc1	-7.3%	-2.7%	10.3µM*	-2.6	23.1µM*	2.4%
C=Cc1ccc(Cn2c(=O)n(-c3cccc(C)c3)c(=O)c3c2c2cc(C)ccc2n3C)cc1	-11.7%	5.6%	?	.	?	0.0%
Cc1cc(C)nc(NC(=O)C(c2ccccc2)c2ccccc2)c1	5.9%	4.5%	14.6µM*	-5.4	?	?
O=c1cc(-c2ccco2)oc2ccc(Cl)cc12	3.7%	0.0%	-24.5%	-5.3	-6.1%	6.9%
CCn1cnc2cc(NCc3ccc(Br)cc3)ccc21	-14.9%	.	?	?	-26.6%	-5.3%
Cc1ccc(OCC(COCc2ccccc2)NC(C)C)cc1 (stereo not drawn)	-12.3%	.	18.4µM*	?	?	5.1%
C=CC[C@@H](CC(=O)N[C@@H](CO)Cc1ccccc1)C(=O)N[C@@H](COC(=O)[C@@H](CC=C)Cc1ccc(F)cc1)Cc1ccccc1	-4.2%	1.6%	?	-2.1	-19.2%	?
O=C(Nc1ccc([N+](=O)[O-])cc1)NN1CCCCCC1	-11.3%	.	14.6µM*	-99.0*	23.1µM*	17.6%
COc1cc2c(cc1OC)CN(C(=O)CSc1nc(C)cc(C)c1C#N)CC2	-8.2%	5.2%	20.6µM*	?	23.1µM*	29.8%
Cc1nn(Cc2ccc(Cl)c(Cl)c2)c(C)c1NC(=O)c1cn(-c2ccccc2)nc1-c1ccccc1	3.8%	0.0%	?	?	?	-12.3%
CCN1/C(=C\C(=S)Nc2ccccc2)Sc2ccccc21	-33.1%	9.6%	3.26µM*	-97.1*	3.66µM*	11.2µM*
COC(=O)/C=C1\S/C(=N/NC(=O)c2ccccc2)NC1=O	-12.5%	3.9%	-4.0%	-1.8	-8.7%	-6.1%
COCC(C)NC(=O)c1cc(S(=O)(=O)N2CCCCC2)ccc1N1CCOCC1 (stereo not drawn)	-16.5%	-0.9%	-5.3%	7.6	5.0%	2.0%
SMILES	HepG2 viability	TDP1 inh	DT40 TDP1 no CPT	IL-1B inflam inh	TDP1 cell CPT	TGFb inhibitor
O=C(N/N=C/c1ccc2c(c1)OCO2)c1cccs1	-27.0%	2.5%	?	?	?	-0.9%
C=CCn1c(-c2cccn(Cc3ccc(Cl)cc3Cl)c2=O)n[nH]c1=S	-8.1%	3.9%	-8.3%	7.5	-27.0%	1.2%
COc1ccc(NC(=O)c2[nH]c(C)c(C(C)=O)c2C)cc1Cl	-31.0%	4.1%	?	-8.1	2.06µM*	0.6%
CC1(C)C/C(=N\NC(=S)Nc2ccccc2F)c2cc(O)ccc2O1	-45.2%	11.8%	4.11µM*	-78.6*	?	?
COc1ccccc1C1C2=C(N=c3s/c(=C/c4cccc(OCC(=O)O)c4)c(=O)n31)c1ccccc1CC2 (stereo not drawn)	-1.0%	2.6%	-9.1%	5.3	2.7%	13.1%
O=C1COc2ccc(C(=O)CSc3nnc(Cc4cccs4)n3-c3ccc(Cl)cc3)cc2N1	-2.3%	5.2%	18.4µM*	0.4	18.4µM*	?
C=CCC[C@@H](Cc1ccc(F)cc1)C(=O)OC[C@@H](NC(=O)[C@@H](CC=C)CC(=O)N[C@H](CO)Cc1ccccc1)C(C)(C)C	-29.0%	1.7%	16.4µM*	11.6	23.1µM*	?
Cc1ccc(OCC(=O)N(Cc2ccco2)C2CCS(=O)(=O)C2)cc1C (stereo not drawn)	-2.4%	.	-26.8%	-1.0	-7.3%	-9.9%
O=C(NCCO)OC1CC2CC1[C@H]1CCCCN1C2=O (stereo partly drawn)	.	.	1.6%	10.4	3.7%	.
Cc1ccc(CN2CCSc3ccc(C(=O)NC4CCN(Cc5ccccc5)CC4)cc32)cc1	-13.1%	8.6%	8.2µM*	-81.8*	7.31µM*	-15.5%
COc1ccccc1N(CC(=O)Nc1ccc(C)c(Cl)c1)S(=O)(=O)c1ccc(C)cc1	1.4%	.	18.4µM*	.	20.6µM*	0.0%
Cc1ccc(OCC(=O)Nc2cccc(C(=O)OCc3cc(=O)n4cc(C)sc4n3)c2)cc1	-11.5%	3.8%	-28.7%	.	2.3%	?
